Settings in all cases: mRNA level, 48 h; actives raise or lower the signal
Read-out in test [1]: JUN Transcription Factor, JUN (gene 3725)
Kind of test: LTEA_HepaRG_JUN: Life Technologies and Expression Analysis (LTEA) Assay for JUN Transcription Factor using HepaRG (AID 2283513). The essentials:
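Cells plated 48 h, medium switched to serum-free induction medium, then dosed 48 h (100 uM top, half-log dilutions, 0.5% DMSO). RNA isolated; JUN measured by qRT-PCR against three housekeeping genes; gain or loss fitted relative to DMSO.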

Read-out in test [2]: Lipase C (LIPC), LIPC (gene 3990)
Kind of test: LTEA_HepaRG_LIPC: Life Technologies and Expression Analysis (LTEA) Assay for Lipase C (LIPC) using HepaRG (AID 2283514). The essentials: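 HepaRG cells, 48 h after plating, treated in duplicate for 48 h in serum-free induction medium over 8 half-log concentrations from 100 uM, 0.5% DMSO. LIPC mRNA by TaqMan qRT-PCR normalized to ACTB/GAPDH/POLR2A; bidirectional fit versus DMSO.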

Read-out in test [3]: Lipoprotein lipase (LPL), LPL (gene 4023)
Kind of test: LTEA_HepaRG_LPL: Life Technologies and Expression Analysis (LTEA) Assay for Lipoprotein lipase (LPL) using HepaRG (AID 2283515). The essentials: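 Differentiated HepaRG cells, plated 48 h, then exposed 48 h in serum-free induction medium to 8 concentrations (top 100 uM, half-log steps) in 0.5% DMSO, duplicate. LPL mRNA measured by qRT-PCR, normalized to ACTB, GAPDH and POLR2A.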

Read-out in test [4]: MicroRNA 122 (MIR122), gene 406906
Kind of test: LTEA_HepaRG_MIR122: Life Technologies and Expression Analysis (LTEA) Assay for MicroRNA 122 (MIR122) using HepaRG (AID 2283516). Further: the transcript read is the microRNA miR-122. Put shortly: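 HepaRG plated 48 h, switched to serum-free induction medium, then treated in duplicate for 48 h (100 uM top, half-log steps, 0.5% DMSO vehicle). RNA isolated, qRT-PCR performed, concentration-response fitted both directions relative to DMSO.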

Read-out in test [5]: matrix metalloproteinase-10 (MMP10), MMP10 (gene 4319)
Kind of test: LTEA_HepaRG_MMP10: Life Technologies and Expression Analysis (LTEA) Assay for matrix metalloproteinase-10 (MMP10) using HepaRG (AID 2283517). Put shortly:
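Differentiated HepaRG cells in serum-free induction medium exposed 48 h in duplicate to 8-point half-log series up to 100 uM in 0.5% DMSO. mRNA quantified by qRT-PCR, normalised to ACTB, GAPDH, POLR2A; bidirectional fit versus DMSO.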

Read-out in test [6]: MYC, MYC (gene 4609)
Kind of test: LTEA_HepaRG_MYC: Life Technologies and Expression Analysis (LTEA) Assay for MYC using HepaRG (AID 2283518). Put shortly: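 HepaRG, ~100,000 cells/well, collagen I; 48 h plating; serum-free induction medium; 48 h dosing, duplicate, 100 uM top, half-log, 0.5% DMSO; total RNA → qRT-PCR MYC; gain/loss fit vs DMSO.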

Read-out in test [7]: matrix metalloproteinase-3 (MMP3), MMP3 (gene 4314)
Kind of test: LTEA_HepaRG_MMP3: Life Technologies and Expression Analysis (LTEA) Assay for matrix metalloproteinase-3 (MMP3) using HepaRG (AID 2283519). The essentials: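 HepaRG cells (~100,000/well) in serum-free induction medium were dosed in duplicate for 48 h with an 8-point half-log series from 100 uM, 0.5% DMSO. MMP3 mRNA was quantified by Fluidigm TaqMan qRT-PCR, normalized to three housekeeping genes.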

Read-out in test [8]: Paternally Expressed 10 (PEG10), PEG10 (gene 23089)
Kind of test: LTEA_HepaRG_PEG10: Life Technologies and Expression Analysis (LTEA) Assay for Paternally Expressed 10 (PEG10) using HepaRG (AID 2283520). The essentials:
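HepaRG, 48 h post-plating → serum-free induction medium → 48 h chemical exposure (duplicate, 8-pt, max 100 uM, half-log, 0.5% DMSO) → lysis in RLT → TaqMan qRT-PCR for PEG10, ACTB/GAPDH/POLR2A normalisation.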

Read-out in test [9]: Protein phosphatase 2A (PPP2R4), PTPA (gene 5524)
Kind of test: LTEA_HepaRG_PPP2R4: Life Technologies and Expression Analysis (LTEA) Assay for Protein phosphatase 2A (PPP2R4) using HepaRG (AID 2283522). Put shortly: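 Readout is PPP2R4 transcript level by microfluidic qRT-PCR after 48 h chemical treatment of human HepaRG liver cells. Concentrations spanned 100 uM downward in half-log steps; gain or loss of signal was fitted relative to DMSO.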

Drawing on PubChem BioAssay (EPA / NIEHS), this text covers outcome and AC50 for 23 molecules.

Active and inactive are the calls of the source. How the source made its calls: active means hit-call score of the fitted dose curve at least 0.9, where 1 is the maximum; inactive means score below 0.9.

Turning to `CC(=O)OC[C@H]1O[C@@](COC(C)=O)(O[C@H]2O[C@H](COC(C)=O)[C@@H](OC(C)=O)[C@H](OC(C)=O)[C@H]2OC(C)=O)[C@@H](OC(C)=O)[C@@H]1OC(C)=O`, the call in test [1], in [2], in test [3], in test [4], in test [5] and in test [6] was inactive. Besides, the result in test [7], in test [8] and in test [9] was inactive.

In the case of `CC[C@H]1OC(=O)[C@H](C)[C@@H](O[C@H]2C[C@@](C)(OC)[C@@H](O)[C@H](C)O2)[C@H](C)[C@@H](O[C@@H]2O[C@H](C)C[C@H](N(C)C)[C@H]2O)[C@](C)(O)C[C@@H](C)C(=O)[C@H](C)[C@@H](O)[C@]1(C)O`, the molecule was called inactive in test [2], in test [3], in test [4], in [5], in test [6] and in test [7]. Moreover, the result in [8] and in test [9] was inactive.

Regarding `O=C(O)c1cccc(Oc2ccccc2)c1`, the molecule was classed as inactive in test [1], in test [2], in test [3], in test [4], in [5] and in [6]. The molecule was classed as inactive in [7], in test [8] and in test [9].

For the molecule `CC[C@H]1CC[C@H](NCc2cc3c(cc2OC)[C@H]2C[C@H]2C(=O)N3C)[C@H](c2ccccc2)N1`, the call in [1], in test [2], in [4], in test [5], in [6] and in [7] was inactive. Also, the result in [8] and in test [9] was inactive. Moreover, the AC50 in test [3] is 50 µM (active).

As for `Cc1ccc(S(=O)(=O)O)cc1C`, the call in [1], in test [2], in [3], in test [4], in [5] and in test [6] was inactive. In addition, the molecule was classed as inactive in [7], in test [8] and in test [9].

Consider `O=C(NS(=O)(=O)/C=C/c1ccccc1)c1ccc(F)cc1Cl`, for which the molecule was classed as inactive in [1], in [2], in test [3], in test [4], in test [5] and in [6]. Further, the molecule was called inactive in test [7] and in test [9]. Also, the AC50 in [8] is 21.3 µM (active).

As to `CN(C)c1ccc(Cc2ccc(N(C)C)cc2)cc1`, the outcome in [1], in test [3], in test [5], in [6] and in [9] was inactive. For the same molecule, the AC50 was 80.1 µM (active) in [2], 50 µM (active) in test [4], 50 µM (active) in [7] and 37.3 µM (active) in test [8].

Turning to `CCOCCO`, the call in test [1], in [2], in test [3], in test [4], in test [5] and in test [6] was inactive. For the same molecule, the molecule was called inactive in test [7], in [8] and in test [9].

On to `Cc1ccc(C)c(O)c1`, for which the result in [1], in [2], in [3], in test [4], in test [5] and in [6] was inactive. Also, the outcome in [7], in [8] and in test [9] was inactive.

In the case of `COCCOc1cc2cc(C(=O)NC3CCN(C(C)C)CC3)n(CC(=O)Nc3ccc(Cl)cn3)c2cn1`, the call in test [1], in [5], in [6], in test [7] and in test [9] was inactive. For the same molecule, the AC50 in test [2] is 45 µM (active); in test [3], 8.93 µM (active); in [4], 45 µM (active); in [8], 45 µM (active).

For the molecule `CCOC(=O)c1ccc(C2CCC(NC[C@H](O)COc3ccc(O)c(NS(C)(=O)=O)c3)CC2)cc1` (stereo partly specified), the result in test [1], in test [2], in test [3], in [4], in test [5] and in test [6] was inactive. Moreover, the result in [7], in test [8] and in test [9] was inactive.

Take `CCCN(C1CCN(C(=O)C2CCNCC2)CC1)[C@@H]1CCc2ccc(OC)cc2C1`: the molecule was classed as inactive in test [1], in test [3], in [5], in test [7] and in test [9]. The AC50 was 69.6 µM (active) in [2], 80 µM (active) in test [4], 89.5 µM (active) in test [6] and 60.2 µM (active) in test [8].

In the case of `On1ccccc1=S`, the result in test [1], in test [2], in test [3], in [4], in test [5] and in test [6] was inactive. Besides, the molecule was classed as inactive in [7], in [8] and in test [9].

Consider `CCCCCCc1ccc(O)cc1O`, for which the molecule was classed as inactive in [1], in test [2], in test [3], in test [4], in test [5] and in [6]. The result in test [7], in test [8] and in test [9] was inactive.

As to `CC(C)CCCCCCOC(=O)c1ccc(C(=O)OCCCCCCC(C)C)c(C(=O)OCCCCCCC(C)C)c1`, the molecule was called inactive in test [1], in [2], in [3], in test [4], in test [5] and in test [6]. The result in test [7], in test [8] and in test [9] was inactive.

On to `Fc1ccccc1[C@@H](F)COC1CCC(Nc2ncnc3[nH]ncc23)CC1` (stereo partly specified), for which the molecule was called inactive in test [1] and in test [9]. Also, the AC50 in [2] is 50 µM (active); in test [3] it was 28 µM (active); in test [4] it was 56.5 µM (active); in test [5], 64.7 µM (active); in test [6], 34 µM (active); in test [7] it was 50 µM (active). In addition, the AC50 in [8] was 35.8 µM (active).

Regarding `CCNc1ccccc1`, the outcome in test [1], in [2], in test [3], in [4], in test [5] and in [6] was inactive. Further, the molecule was classed as inactive in test [7], in test [8] and in test [9].

As for `CCCCCCCCO`, the molecule was called inactive in [1], in test [2], in [3], in [4], in test [5] and in test [6]. For the same molecule, the call in [7], in test [8] and in test [9] was inactive.

On to `COC(=O)CC(=O)OC`, for which the molecule was classed as inactive in test [1], in test [2], in [3], in test [4], in test [5] and in [6]. Moreover, the call in [7] and in test [9] was inactive. Besides, in test [8], the AC50 was 50 µM (active).

With `CCCCC(CC)COC(=O)c1ccc(C(=O)OCC(CC)CCCC)cc1` (stereo unspecified), the outcome in test [1], in test [2], in test [3], in test [4], in [5] and in test [6] was inactive. In addition, the outcome in test [7], in [8] and in [9] was inactive.

`Nc1ccc(Nc2ccccc2)cc1`: the result in test [1], in test [3], in test [4], in test [5], in test [6] and in test [7] was inactive. Moreover, in [9], the outcome was inactive. Moreover, the AC50 is 83.4 µM (active) in test [2] and 79.9 µM (active) in test [8].

For the molecule `COc1cccc(-c2ccc(/C=C\CN3CCCCCC3)cc2Cl)c1`, the AC50 in [1] was 73.9 µM (active); in test [2], 70.6 µM (active); in test [3], 79 µM (active); in [5], 71.3 µM (active); in test [6], 81.1 µM (active); in [7] it was 69.3 µM (active). In test [8], the AC50 was 59 µM (active). The molecule was classed as inactive in test [4] and in test [9].

With `O=C(OC[C@H]1O[C@@H](OC(=O)c2cc(O)c(O)c(OC(=O)c3cc(O)c(O)c(O)c3)c2)[C@H](OC(=O)c2cc(O)c(O)c(OC(=O)c3cc(O)c(O)c(O)c3)c2)[C@@H](OC(=O)c2cc(O)c(O)c(OC(=O)c3cc(O)c(O)c(O)c3)c2)[C@@H]1OC(=O)c1cc(O)c(O)c(OC(=O)c2cc(O)c(O)c(O)c2)c1)c1cc(O)c(O)c(OC(=O)c2cc(O)c(O)c(O)c2)c1`, the call in [1] was inactive. The AC50 is 8.46 µM (active) in test [2]; 15.2 µM (active) in [3]; 9.05 µM (active) in [4]; 9.49 µM (active) in test [5]; 6.08 µM (active) in [6]; 15.2 µM (active) in test [7]. Besides, the AC50 is 9.75 µM (active) in test [8] and 3.88 µM (active) in [9].

As usually defined, the AC50 is the concentration giving half of the maximal activity seen.
